Source: PubChem
GALK inh = qHTS Assay for Inhibitors of Human Galactokinase (GALK) | P51570 | Purified GALK, Kinase-Glo residual ATP luminescence | Potency, µM (highest dose often 57.5 µM), actives largely listed as inhibitors | 270,000 tested, 0.007% active | AID 1868, 2009
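5 nM enzyme, 35 uM ATP, 100 uM galactose, 20 mM HEPES pH8.0, 5 mM MgCl2; 1 h RT; residual ATP by Kinase-Glo Plus luminescence, qHTS format.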
rTrxR1 inhibitor = qHTS Assay for Inhibitors of Mammalian Selenoprotein Thioredoxin Reductase 1 (TrxR1): qHTS. AID 588453, 2011. 390,000 tested, 1% active. Potency, µM (highest dose often 114 µM), most hits filed as inhibitors. Thioredoxin reductase 1, cytoplasmic (Rattus norvegicus), O89049. recombinant rTrxR1, NADPH fluorescence consumption, selenite substrate; further: nearly all actives have a fitted effect of over 65% in size
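Rat TrxR1 (90 nM in the dispensed reagent) was pre-reduced with 400 uM NADPH for 5 min at room temperature, then incubated with compound for 15 min. After 400 uM selenite was added, NADPH fluorescence (Ex 340/Em 450 nm) was followed for 8 min.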
PKM2 act = qHTS Assay for Activators of Human Muscle isoform 2 Pyruvate Kinase. Pyruvate kinase PKM (Homo sapiens), P14618. purified PKM2, Kinase-Glo ATP luminescence, activation; response scale: 0% is enzyme alone, no compound. Potency, µM (titrated, usually from 57.5 µM), usual class: activators. 260,000 tested, 0.34% active. AID 1631, 2009; further: nearly all actives have a fitted effect of over 55% in size
Target sequence (P14618 whole entry, looked up, canonical isoform): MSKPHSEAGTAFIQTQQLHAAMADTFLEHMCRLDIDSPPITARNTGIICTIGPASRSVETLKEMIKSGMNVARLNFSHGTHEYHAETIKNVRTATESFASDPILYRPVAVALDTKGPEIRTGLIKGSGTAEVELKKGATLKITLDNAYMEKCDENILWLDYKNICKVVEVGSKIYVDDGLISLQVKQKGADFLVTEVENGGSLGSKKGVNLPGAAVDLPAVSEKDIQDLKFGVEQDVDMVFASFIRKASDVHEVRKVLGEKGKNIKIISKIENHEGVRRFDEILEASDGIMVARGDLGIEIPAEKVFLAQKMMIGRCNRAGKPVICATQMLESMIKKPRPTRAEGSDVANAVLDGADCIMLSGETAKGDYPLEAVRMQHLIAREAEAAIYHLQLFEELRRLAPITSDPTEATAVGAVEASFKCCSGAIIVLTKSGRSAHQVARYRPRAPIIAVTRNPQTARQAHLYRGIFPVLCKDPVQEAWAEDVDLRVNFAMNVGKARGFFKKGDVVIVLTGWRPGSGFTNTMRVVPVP
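Purified hPK-M2 (>95% pure) converted ADP (0.1 mM final) to ATP with 0.5 mM PEP in 50 mM imidazole pH7.2, KCl, MgCl2, Tween 20, BSA; 1 h at room temperature. ATP detected by Kinase-Glo luminescence.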
TrxR1 substrate = qHTS Assay for Substrates of Mammalian Selenoprotein Thioredoxin Reductase 1 (TrxR1): qHTS | Thioredoxin reductase 1, cytoplasmic (Rattus norvegicus), O89049 | purified TrxR1 substrate turnover, NADPH consumption readout | Potency, µM (series often up to 114 µM) | 390,000 tested, 0.01% active | AID 588456, 2011; further: nearly all actives have a fitted effect of over 50% in size
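Rat TrxR1, dispensed at 90 nM, was prereduced with 400 uM NADPH (final) for 5 min at ~22 deg C, then incubated with compound 15 min before 400 uM selenite. A first-read NADPH fluorescence drop versus no-compound background flagged substrates.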
PI4K2A inh = qHTS for small molecular inhibitors of PI4K2A. purified PI4K2A, ADP-Glo luminescence, 1 h; stronger effect = lower value. activity change, negative = inhibition, % at 76.9 µM. AID 1346378, 2018. 420,000 tested, 0.13% active; in the data active means activity change below about -50%; inconclusive means mostly about -30% to -49%
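Compounds are screened against recombinant PI4K2A using PI as substrate and ATP, the latter dispensed at 300 microM. Reactions run one hour at ambient temperature before ADP-Glo detection; full inhibition defined by wells lacking enzyme.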
Hits are given with their value; . = inactive; ? = inconclusive; / = not tested or not shown. Sampled rows, rich in hits. Any-hit rate of the full collection: about 1.2%. Unless noted, the call rests on the fitted dose curve; in most records, active means well fitted curve in the direction sought with a large enough effect; inconclusive means small, poorly fitted or top-dose-only effect, or another doubt; inactive means no such curve, though single readings can be large; an effect the other way counts as inactive or inconclusive.

SMILES | GALK inh | rTrxR1 inhibitor | PKM2 act | TrxR1 substrate | PI4K2A inh
COc1ccc(C#Cc2c(-c3ccccc3)n(C)c3ccccc23)cc1 | / | ? | / | . | .
CC(=O)c1c(CC(=O)O)[nH]n(-c2nc3ccccc3s2)c1=O | . | . | . | . | ?
COC(=O)C1=C[C@@H](C(=O)OC)C2C3=C(C(=O)[C@@]2(C)NC(=O)c2ccccc2)[C@H](c2ccccc2)n2c(=O)n(-c4ccccc4)c(=O)n2[C@@H]3C1 (stereo partly specified) | / | . | / | . | /
O=[N+]([O-])c1ccc(C2Nc3cccc4cccc(c34)N2)cc1 | . | 35µM | . | . | .
C=C(C)CSc1cc(C)c(C#N)c2nc3ccccc3n12 | . | 11µM | ? | . | .
O=C(CCOc1ccccc1)N(Cc1cccnc1)c1nc2ccc(F)cc2s1 | / | 7.08µM | / | . | .
COc1ccccc1N1C(=O)C2CC(C)=C(C)CC2C1=O (stereo unspecified) | . | . | . | . | .
C=CCn1c(SCC(=O)NCC2CCCO2)nc2scc(-c3ccccc3)c2c1=O (stereo unspecified) | . | . | . | . | .
Cc1ccc(-c2cc(-c3ccc4c(c3)OCO4)c(C#N)c(N)n2)o1 | . | . | 10µM | . | .
O=C1CN(S(=O)(=O)c2ccccc2)CCN1S(=O)(=O)c1ccccc1 | . | . | 4.47µM | . | .
Cc1sc2nc(C)n(/N=C/N(C)C)c(=O)c2c1C | . | . | . | . | .
CC(C)NC(NC(=O)Cc1ccccc1)C(Cl)(Cl)Cl (stereo unspecified) | . | . | . | . | .
Cc1csc(Sc2ccc(C(=O)OCC(=O)Nc3ccc(OC(F)(F)F)cc3)cc2[N+](=O)[O-])n1 | . | . | . | . | .
COc1ccc2cc(C=O)ccc2c1 | / | / | / | / | .
CC1=C(CC(=O)O)c2cc(F)ccc2/C1=C\c1ccc(S(C)(=O)=O)cc1 | / | . | / | . | .
Cc1ccc(C(=O)O/N=C(\N)c2ccccn2)c(Cl)c1 | . | . | . | . | -70.1
CCCC/C=C/[C@H](c1ccccc1)[C@H](CO)Cc1cnc2ccccc2c1 | / | ? | / | . | /
O=C(Oc1ccc(N(C(=O)c2ccncc2)S(=O)(=O)c2ccc(F)cc2)cc1)c1ccncc1 | . | 35µM | . | ? | .
CC(C)(C)n1ncc2c(=O)n(Cc3cc(Cl)ccc3Cl)cnc21 | / | . | / | . | /
N/C(=N\OC(=O)c1ccc2ccccc2c1)c1ccccn1 | . | . | . | . | -58.0
CCOC(=O)C1(C)C=C(Nc2ccc(C(N)=O)cc2)C(=O)N1c1ccccc1 (stereo unspecified) | / | . | / | . | .
CCOc1ccc(NC(=O)c2nc(S(=O)(=O)Cc3ccccc3)ncc2Cl)cc1 | / | 2.2µM | / | . | /
CCc1ccc2occ(CC(=O)Nc3sc4c(c3C(=O)OC)CCC4)c2c1 | / | . | / | . | .
Cc1ccc(-c2cc(-c3ccc(F)cc3)c(C#N)c(N)n2)o1 | / | 15.8µM | ? | . | .
COc1ccc(S(=O)(=O)N2CCC(n3cnc4ccccc43)CC2)cc1 | . | . | 15.8µM | . | .
SMILES | GALK inh | rTrxR1 inhibitor | PKM2 act | TrxR1 substrate | PI4K2A inh
Cc1nc(SCC(=O)NCc2ccco2)c2c3c(sc2n1)CCCC3 | . | ? | . | . | .
CC1=C(C)/C(=N/OC(=O)c2cccc([N+](=O)[O-])c2)C=CC1=O | . | 8.9µM | . | . | .
CC(C)C(NC(=O)[C@H](Cc1ccccc1)NC(=O)OCc1ccccc1)P(=O)(O)OC(Cc1ccccc1)C(=O)O (stereo partly specified) | / | / | / | / | .
CC(C)(C)c1ccc(C(=O)CC(Sc2ccc(Cl)cc2)C(=O)O)cc1 (stereo unspecified) | . | 56µM | . | . | .
COc1cc(/C=C2\C(=O)ON=C2c2ccc(Cl)cc2)ccc1O | / | 20µM | / | . | .
Cc1oc(-c2ccc(Cl)cc2)nc1CS(=O)CC(=O)NC1CC1 (stereo unspecified) | . | . | / | . | .
CCOc1cccc(CNc2ccc(O)cc2)c1OCc1ccc(Cl)cc1Cl | . | ? | . | . | -58
CCC(C)Cn1cnc2c(Sc3c([N+](=O)[O-])ncn3C)nc(N)nc21 (stereo unspecified) | / | 2.8µM | / | . | .
O=c1ccsn1Cc1ccccc1 | . | . | 5µM | . | .
COCCN(CCOC)C(=O)c1cc2c(=O)n3ccccc3nc2n1C | / | . | / | . | .
COC(=O)[C@H]1C[C@@]2(n3ccc4ccccc43)c3ccccc3N[C@H]2N1 | / | / | / | / | .
CS(=O)(=O)c1ccc(C(=O)OCc2nnc(-c3ccccc3)o2)cc1[N+](=O)[O-] | . | 1µM | ? | . | .
O=C(Nc1cccc([N+](=O)[O-])c1)NC1CCCCN(Cc2cccc(Cl)c2)C1=O (stereo unspecified) | / | / | / | / | .
Cc1c(NS(=O)(=O)c2ccccc2)cc(Cl)c(O)c1C | . | 25µM | . | . | .
CC(=O)NN1C(=O)/C(=C/c2ccc(Br)o2)SC1=S | . | 25µM | . | . | .
CCn1nc(C)cc1C(=O)Sc1ccc(Cl)cc1Cl | . | ? | . | . | .
